According to PubChem BioAssay (Tox21):
Records with an inconclusive call do not appear. The source made the active and inactive calls. Calls come from the whole dose curve; as a rule, active = well fitted curve in the direction sought with a large enough effect in the repeat runs; inconclusive = weak or mixed curves; inactive = no such curve, though single readings can be large; an effect the other way counts as inactive or inconclusive.

Legend:
[1] = A CellTox Green Cytotoxicity Assay to monitor cytotoxicity in HEK293 cells - 40 hour (AID 1224871); note: nearly all actives have a fitted effect of over 45% in size
Method in brief: (§1)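 Cytotoxicity was tracked continuously in HEK293 cells by a DNA-binding dye excluded from viable cells. Compounds were transferred in DMSO 5 h after seeding; fluorescence was recorded at intervals up to 40 h.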

[2] = qHTS RealTime-Glo MT Cell Viability Assay in HEK293 cells - 16 hour (AID 1224872); note: top concentration of the series differs between compounds; nearly all actives have a fitted effect of over 50% in size
Method in brief: (§2)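 HEK293 cells were seeded at 600 cells/well together with NanoLuc luciferase and cell-permeant prosubstrate, preincubated 5 h at 37 C/5% CO2, then given compound in DMSO by pintool. Luminescence from viable-cell prosubstrate reduction was read repeatedly over 40 h.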

[3] = qHTS RealTime-Glo MT Cell Viability Assay in HepG2 cells - 8 hour (AID 1224873); note: nearly all actives have a fitted effect of over 55% in size
Method in brief: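 HepG2 cells (600/well) mixed with RealTime-Glo MT reagent, settled 5 h at 37 C/5% CO2 before compound addition. Nonlytic NanoLuc luminescence from viable-cell prosubstrate reduction read repeatedly during 40 h treatment at 37 C.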

[4] = qHTS RealTime-Glo MT Cell Viability Assay in HEK293 cells - 40 hour (AID 1224874); settings: RealTime-Glo luminescence; max response: stronger effect = lower value; note: nearly all actives have a fitted effect of over 50% in size
Method in brief: (§3)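 Nonlytic bioluminescent viability monitoring. HEK293 at 600 cells/well with reagent; 5 h settle; compound transfer by pintool; plates held at 37 C and read at set time points.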

[5] = A CellTox Green Cytotoxicity Assay to monitor cytotoxicity in HEK293 cells - 24 hour (AID 1224875); note: series mostly up to about 77 µM; nearly all actives have a fitted effect of over 45% in size
Method in brief: as §1

[6] = A CellTox Green Cytotoxicity Assay to monitor cytotoxicity in HepG2 cells - 16 hour (AID 1224876); note: nearly all actives have a fitted effect of over 45% in size
Method in brief: (§4)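 Real-time, homogeneous cytotoxicity readout: dead-cell DNA staining by CellTox Green in HepG2 monolayers, fluorescence measured at timed intervals up to 40 h of continuous compound exposure.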

[7] = qHTS RealTime-Glo MT Cell Viability Assay in HepG2 cells - 32 hour (AID 1224877); note: nearly all actives have a fitted effect of over 55% in size
Method in brief: (§5)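 HepG2 cells were seeded at 600 cells/well together with NanoLuc luciferase and a cell-permeant prosubstrate, preincubated 5 h at 37 C/5% CO2, then pin-dosed with compounds in DMSO. Nonlytic luminescence from viable cells was read at each time point.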

[8] = A CellTox Green Cytotoxicity Assay to monitor cytotoxicity in HepG2 cells - 24 hour (AID 1224878); note: nearly all actives have a fitted effect of over 45% in size
Method in brief: as §4

[9] = A CellTox Green Cytotoxicity Assay to monitor cytotoxicity in HepG2 cells - 40 hour (AID 1224879); note: nearly all actives have a fitted effect of over 40% in size
Method in brief: as §4

[10] = qHTS RealTime-Glo MT Cell Viability Assay in HEK293 cells - 0 hour (AID 1224880)
Method in brief: as §3

[11] = A CellTox Green Cytotoxicity Assay to monitor cytotoxicity in HEK293 cells - 32 hour (AID 1224881); note: nearly all actives have a fitted effect of over 40% in size
Method in brief: as §1

[12] = A CellTox Green Cytotoxicity Assay to monitor cytotoxicity in HepG2 cells - 0 hour (AID 1224882); note: nearly all actives have a fitted effect of over 35% in size
Method in brief: as §4

[13] = A CellTox Green Cytotoxicity Assay to monitor cytotoxicity in HepG2 cells - 32 hour (AID 1224883); note: nearly all actives have a fitted effect of over 50% in size
Method in brief: as §4

[14] = A CellTox Green Cytotoxicity Assay to monitor cytotoxicity in HEK293 cells - 8 hour (AID 1224884); note: nearly all actives have a fitted effect of over 35% in size
Method in brief: as §1

[15] = qHTS RealTime-Glo MT Cell Viability Assay in HepG2 cells - 16 hour (AID 1224885); note: nearly all actives have a fitted effect of over 50% in size
Method in brief: as §5

[16] = qHTS RealTime-Glo MT Cell Viability Assay in HEK293 cells - 24 hour (AID 1224886)
Method in brief: as §2

[17] = qHTS RealTime-Glo MT Cell Viability Assay in HEK293 cells - 8 hour (AID 1224887)
Method in brief: as §3

[18] = A CellTox Green Cytotoxicity Assay to monitor cytotoxicity in HEK293 cells - 16 hour (AID 1224888); note: nearly all actives have a fitted effect of over 35% in size
Method in brief: as §1

[19] = qHTS RealTime-Glo MT Cell Viability Assay in HepG2 cells - 0 hour (AID 1224889); note: nearly all actives have a fitted effect of over 50% in size
Method in brief: as §5

[20] = A CellTox Green Cytotoxicity Assay to monitor cytotoxicity in HepG2 cells - 8 hour (AID 1224890); note: nearly all actives have a fitted effect of over 45% in size
Method in brief: as §4
% is set by controls: 0 for no effect and ±100 for the full control effect.

CCC(Br)(CC)C(=O)NC(N)=O
inactive: Potency [1] | Potency [2] | Potency [3] | max response [4] 5.12% | Potency [5] | Potency [6] | Potency [7] | Potency [8] | Potency [9] | Potency [10] | Potency [11] | Potency [12] | Potency [13] | Potency [14] | Potency [15] | Potency [16] | Potency [17] | Potency [18] | Potency [19] | Potency [20]

Nc1nc(=S)[nH][nH]1
inactive: Potency [1] | Potency [2] | Potency [3] | max response [4] 1.62% | Potency [5] | Potency [6] | Potency [7] | Potency [8] | Potency [9] | Potency [10] | Potency [11] | Potency [12] | Potency [13] | Potency [14] | Potency [15] | Potency [16] | Potency [17] | Potency [18] | Potency [19] | Potency [20]

C=C(C#N)CCC#N
inactive: Potency [1] | Potency [2] | Potency [3] | max response [4] 5.63% | Potency [5] | Potency [6] | Potency [7] | Potency [8] | Potency [9] | Potency [10] | Potency [11] | Potency [12] | Potency [13] | Potency [14] | Potency [15] | Potency [16] | Potency [17] | Potency [18] | Potency [19] | Potency [20]

Cn1cc[n+](C)c1 (tested in a mixture with another compound)
inactive: Potency [1] | Potency [2] | Potency [3] | max response [4] 6.73% | Potency [5] | Potency [6] | Potency [7] | Potency [8] | Potency [9] | Potency [10] | Potency [11] | Potency [12] | Potency [13] | Potency [14] | Potency [15] | Potency [16] | Potency [17] | Potency [18] | Potency [19] | Potency [20]

C=CCCl
inactive: Potency [1] | Potency [2] | Potency [3] | max response [4] -3.44% | Potency [5] | Potency [6] | Potency [7] | Potency [8] | Potency [9] | Potency [10] | Potency [11] | Potency [12] | Potency [13] | Potency [14] | Potency [15] | Potency [16] | Potency [17] | Potency [18] | Potency [19] | Potency [20]

O=NN1CCNCC1
inactive: Potency [1] | Potency [2] | Potency [3] | max response [4] 9.64% | Potency [5] | Potency [6] | Potency [7] | Potency [8] | Potency [9] | Potency [10] | Potency [11] | Potency [12] | Potency [13] | Potency [14] | Potency [15] | Potency [16] | Potency [17] | Potency [18] | Potency [19] | Potency [20]

CCC(Cl)CCl (stereo not drawn)
inactive: Potency [1] | Potency [2] | Potency [3] | max response [4] 2.27% | Potency [5] | Potency [6] | Potency [7] | Potency [8] | Potency [9] | Potency [10] | Potency [11] | Potency [12] | Potency [13] | Potency [14] | Potency [15] | Potency [16] | Potency [17] | Potency [19] | Potency [20]

ClCC(Br)CBr (stereo not drawn)
inactive: Potency [1] | Potency [2] | Potency [3] | max response [4] 14.6% | Potency [5] | Potency [6] | Potency [7] | Potency [8] | Potency [9] | Potency [10] | Potency [11] | Potency [12] | Potency [13] | Potency [14] | Potency [15] | Potency [16] | Potency [17] | Potency [18] | Potency [19] | Potency [20]

CC(C)O.CC(C)O.OCCN(CCO)CCO.OCCN(CCO)CCO.[Ti]
inactive: Potency [1] | Potency [2] | Potency [3] | max response [4] 16.3% | Potency [5] | Potency [6] | Potency [7] | Potency [8] | Potency [9] | Potency [10] | Potency [11] | Potency [12] | Potency [13] | Potency [14] | Potency [15] | Potency [16] | Potency [17] | Potency [18] | Potency [19] | Potency [20]

O=NN1CCCCCC1
inactive: Potency [1] | Potency [2] | Potency [3] | max response [4] 0.127% | Potency [5] | Potency [6] | Potency [7] | Potency [8] | Potency [9] | Potency [10] | Potency [11] | Potency [12] | Potency [13] | Potency [14] | Potency [15] | Potency [16] | Potency [17] | Potency [18] | Potency [19] | Potency [20]

Cc1c(F)c(F)c(COC(=O)C2C(/C=C(\Cl)C(F)(F)F)C2(C)C)c(F)c1F (stereo not drawn)
inactive: Potency [1] | Potency [2] | Potency [3] | max response [4] 6.54% | Potency [5] | Potency [6] | Potency [7] | Potency [8] | Potency [9] | Potency [10] | Potency [11] | Potency [12] | Potency [13] | Potency [14] | Potency [15] | Potency [16] | Potency [17] | Potency [18] | Potency [20]

Cc1cc(=O)[nH]o1
inactive: Potency [1] | Potency [2] | Potency [3] | max response [4] 2.1% | Potency [5] | Potency [6] | Potency [7] | Potency [8] | Potency [9] | Potency [10] | Potency [11] | Potency [12] | Potency [13] | Potency [14] | Potency [15] | Potency [16] | Potency [17] | Potency [18] | Potency [19] | Potency [20]

Nc1ccc([N+](=O)[O-])cc1[N+](=O)[O-]
inactive: Potency [1] | Potency [2] | Potency [3] | max response [4] -23.5% | Potency [5] | Potency [6] | Potency [7] | Potency [8] | Potency [9] | Potency [10] | Potency [11] | Potency [12] | Potency [13] | Potency [14] | Potency [15] | Potency [16] | Potency [17] | Potency [18] | Potency [19] | Potency [20]
